The list is not random: actives were taken first. Their share in the collection is about 19%.
ELG1 DNA repair = qHTS screen for small molecules that inhibit ELG1-dependent DNA repair in human embryonic kidney (HEK293T) cells expressing luciferase-tagged ELG1 | Potency, µM (highest dose often 46.1 µM), without a hit: at the top dose activity change, negative = inhibition, usual class: inhibitors | hit rate 2.3% among 330,000 | AID 504467, 2011 | HEK293T ELG1-luciferase reporter, luminescence, 16 h; DNA damage induced by 5-fluorouridine; also: potency is read from the fitted curve at half-maximal effect; nearly all actives have a fitted effect of over 55% in size
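Cells (2,000 per well) received 5-fluorouridine plus test compound or DMSO and were incubated 16 hr at 37 °C, 5% CO2. Luciferase activity was read by luminescence 30 min after ONE-Glo addition; signal suppression marked inhibition of damage-induced ELG1 function.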
DT40 TDP1 CPT = qHTS for Inhibitors of human tyrosyl-DNA phosphodiesterase 1 (TDP1): qHTS in cells in presence of CPT; AID 686979, 2013; Potency, µM (doses to about 46.2 µM), for inactives: top-dose activity change, negative = growth inhibition, usual class: inhibitors; chicken DT40 Tdp1-/-;hTDP1 cells + 20 nM CPT, ATP luminescence, 48 h; hit rate 12% among 420,000; also: potency is read from the fitted curve at half-maximal effect; nearly all actives have a fitted effect of over 55% in size
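Chicken DT40 Tdp1-/- cells stably complemented with human TDP1 were seeded at 400 cells/well in medium containing 20 nM camptothecin, exposed to pin-transferred compounds, and grown at 37 °C for at least 48 hr. Viability was read as ATP luminescence.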
DT40 TDP1 no CPT = qHTS for Inhibitors of human tyrosyl-DNA phosphodiesterase 1 (TDP1): qHTS in cells in absence of CPT. DT40 Tdp1-/- hTDP1 cells, no CPT, ATP luminescence, 48 h. Potency, µM (titrated, usually from 46.2 µM), for inactives: top-dose activity change, negative = growth inhibition, actives largely listed as inhibitors. hit rate 15% among 420,000; also: potency is read from the fitted curve at half-maximal effect; nearly all actives have a fitted effect of over 55% in size
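No-CPT arm: Tdp1-/-;hTDP1 DT40 cells (400/well) plus compounds, incubated ≥48 hr at 37 °C. Readout CellTiter-Glo luminescence.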
IL1B secr inh = qHTS for Inhibitors of Inflammasome Signaling: IL-1-beta AlphaLISA Primary Screen; hit rate 4.7% among 360,000; AID 743279, 2014; activity change, % at 57.5 µM; THP-1 LPS/ATP IL-1B secretion, AlphaLISA, 16 h; active compounds read low; in the data active = activity change below about -50%; inconclusive = mostly about -30% to -49%
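Secreted IL-1B measured by AlphaLISA bead assay after 16 h compound exposure of THP-1 cells; compounds (final up to 57.5 uM) added 1 h before LPS (250 ng/mL) and ATP (1.25 mM) stimulation; lower signal means less secretion.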
Giardia killer = Small Molecules that selectively kill Giardia lamblia: qHTS. hit rate 0.15% among 340,000. Giardia lamblia trophozoite viability. activity change, % at 7.66 µM, hits read low; in the data active = activity change below about -80%; inconclusive = between about -30% and that limit;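 also: parasites exposed to compound for two days anaerobically before the ATP read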
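Viability, read as ATP luminescence: trophozoites at 100 cells/well, compound added, 48 hrs anaerobic at 37 deg C, then 15-30 min room-temperature development before reading.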
TDP1 block = qHTS Assay for Inhibitors of Tyrosyl-DNA Phosphodiesterase (TDP1); recombinant TDP1, AlphaScreen DNA substrate cleavage; Potency, µM (titrated, usually from 130 µM), inactives show at the top dose activity change, negative = inhibition, most hits filed as inhibitors; hit rate 0.28% among 350,000; AID 485290, 2010; also: potency is read from the fitted curve at half-maximal effect; nearly all actives have a fitted effect of over 40% in size
Target sequence (Q9NUW8 whole entry, looked up): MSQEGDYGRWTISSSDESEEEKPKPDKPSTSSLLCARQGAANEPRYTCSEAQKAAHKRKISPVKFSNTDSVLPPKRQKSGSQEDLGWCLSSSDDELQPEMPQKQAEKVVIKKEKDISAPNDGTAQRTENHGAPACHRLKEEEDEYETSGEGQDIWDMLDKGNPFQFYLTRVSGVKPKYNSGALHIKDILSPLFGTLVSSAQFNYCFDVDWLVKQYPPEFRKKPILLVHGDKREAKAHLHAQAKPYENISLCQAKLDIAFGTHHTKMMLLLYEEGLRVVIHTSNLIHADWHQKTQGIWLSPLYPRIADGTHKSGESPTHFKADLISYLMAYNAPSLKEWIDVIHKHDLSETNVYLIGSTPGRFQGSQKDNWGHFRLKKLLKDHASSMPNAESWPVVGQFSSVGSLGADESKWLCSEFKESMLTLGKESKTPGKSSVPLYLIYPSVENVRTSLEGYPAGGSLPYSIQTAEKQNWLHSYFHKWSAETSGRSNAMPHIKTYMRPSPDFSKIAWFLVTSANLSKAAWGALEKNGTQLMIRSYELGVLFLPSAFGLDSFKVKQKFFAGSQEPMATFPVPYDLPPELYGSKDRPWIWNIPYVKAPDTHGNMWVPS
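Steps: enzyme plus compound, 15 min RT; add biotin/phosphotyrosine-FITC oligonucleotide (15 nM final), react 5 min; add donor/acceptor beads (10 ug/ml final), 10 min; read AlphaScreen. Tdp1 at 1 nM final.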
* = called active by the depositor; i = inactive; ? = inconclusive; nt = no result given; [ ] = remark or other dose. Unless noted, calls follow the shape of the dose curve; as a rule, active = well fitted curve in the direction sought with a large enough effect; inconclusive = small, poorly fitted or top-dose-only effect, or another doubt; inactive = no such curve, though single readings can be large; an effect the other way counts as inactive or inconclusive. % is scaled to controls: 0 for no effect and ±100 for the full control effect.

SMILES	ELG1 DNA repair	DT40 TDP1 CPT	DT40 TDP1 no CPT	IL1B secr inh	Giardia killer	TDP1 block
CCOCCCN1C(=O)c2[nH]nc(-c3ccccc3O)c2C1c1ccc(CC)cc1 (stereo not given)	nt	20.6µM*	16.4µM*	nt	nt	4.7%
CCOC(=O)c1cnc(N2CCN(C(=O)OCC)CC2)[nH]c1=O	16.1%	10.8%	7.2%	30.9	-7.0	5.4%
CCOc1ccc2c(c1)C(=O)C(=O)N2CC1COc2ccccc2O1 (stereo not given)	-14.2%	1.16µM*	0.82µM*	-3.1	-20.3	nt
O=C1NC2(CCCCC2)C(=O)N1Cc1cccc(C(F)(F)F)c1	9.2µM*	-10.1%	-2.8%	2.1	9.8	2.5%
O=C(O)c1ccc(OCC(O)Cn2c3ccccc3c3ccccc32)cc1 (stereo not given)	?	-7.1%	-17.0%	29.8	-21.9	4.2%
CC1CN(S(=O)(=O)c2cccc(C(=O)Nc3cc(Cl)ccc3N3CCOCC3)c2)CC(C)O1 (stereo not given)	-19.8%	?	14.6µM*	-22.0	14.2	0.9%
COc1ccc(-n2c(=O)cnc3cnc(N4CCN(C)CC4)nc32)cc1	nt	2.6%	2.5%	nt	nt	nt
CC(Sc1nc2ncc(Cl)cc2[nH]1)C(=O)c1c(N)n(C)c(=O)n(C)c1=O (stereo not given)	-2.2%	-3.8%	-3.0%	10.3	-20.3	0.3%
N#C/C(=N\Nc1ccc([N+](=O)[O-])cc1)C(N)=S	?	?	23.1µM*	-65.9*	12.6	11.6%
FC(F)(F)c1cccc(-c2cncc(N3CCN(CCN4CCCC4)CC3)n2)c1	nt	23.1µM*	16.4µM*	-25.9	nt	nt
CCCCC[C@@H](O)c1cc2ccccc2c(=O)o1	?	-18.9%	?	-0.8	-8.0	-3.9%
O=c1c2ccccc2ncn1Cc1cccc2ccccc12	1.1%	?	-13.0%	-54.2*	-1.8	4.8%
CCC(=O)N1c2ccccc2NC2=C(C(=O)CC(c3ccco3)C2)C1c1ccco1 (stereo not given)	0.7%	-23.5%	-14.2%	8.8	6.8	5.2%
CCOC(=O)c1c(C)[nH]c2ccc3c(c12)CN1CCc2cc(OC)ccc2[C@@H]1O3	nt	8.41µM*	7.5µM*	nt	nt	11.9%
CC(NC(=O)C1CC1)c1nnc2n1CCN(Cc1cccc(F)c1F)CC2 (stereo not given)	nt	-2.4%	-2.1%	nt	nt	nt
CCc1cccc(C)c1NC(=O)Cn1ccn(Cc2ccc(Cl)cc2)c(=O)c1=O	nt	-11.3%	-20.6%	nt	nt	7.8%
CC(C)Oc1ccc(C(=O)OCC(=O)NC2CCCCCC2)cc1	-5.2%	?	16.4µM*	18.0	6.0	-2.3%
O=C(c1ccc2ccccc2c1)C1CCCN(C(=O)c2cccnc2)C1 (stereo not given)	-3.0%	16.4µM*	14.6µM*	i	-20.3	4.5%
COc1ccc(OC)c(-c2csc(NC(=O)C3COc4ccccc4O3)n2)c1 (stereo not given)	?	?	16.4µM*	-12.2	4.0	0.0%
CCOc1ccccc1CNC(=O)CN1C(=O)CCn2nc(-c3cn(C)c4ccccc34)cc21	nt	?	?	nt	nt	8.9%
OC(COc1ccccc1)Cn1c2ccccc2c2ccccc21 (stereo not given)	0.5%	?	?	0.0	2.6	-1.2%
COc1cccc(NC(=O)CSc2nnc3ccc(-c4ccccn4)nn23)c1	4.9%	-24.4%	-17.3%	23.0	1.8	nt
Cc1cccc(NC(=S)N/N=C2\CC(C)(C)Oc3ccc(O)cc32)c1	?	3.66µM*	2.59µM*	?	8.4	5.6%
O=C(/C=C/c1ccc(Cl)cc1Cl)N(Cc1ccc(Cl)cc1)C1CCS(=O)(=O)C1 (stereo not given)	-19.5%	?	16.4µM*	0.0	9.1	2.8%
O=C(Nc1nc2ccccc2n1CCN1CCOCC1)c1ccc(Cn2cc([N+](=O)[O-])cn2)o1	?	16.4µM*	-21.3%	-7.8	25.2	4.0%
SMILES	ELG1 DNA repair	DT40 TDP1 CPT	DT40 TDP1 no CPT	IL1B secr inh	Giardia killer	TDP1 block
O=C(Cc1ccc(Cl)cc1)Nc1ccc2oc(=O)ccc2c1	-15.2%	-22.7%	-26.5%	?	2.1	1.2%
CSC(SC)=C(C(C)=O)C(=O)c1ccc(C)cc1	?	-2.1%	?	-50.2*	-10.9	0.0%
COc1cccc(CNc2cnc3ccccc3c2)c1O	?	11.6µM*	16.4µM*	-54.3*	-1.6	0.0%
COC(=O)c1cc(S(=O)(=O)N2CCC(c3ccccc3)C2)c[nH]1 (stereo not given)	?	23.1µM*	?	30.9	1.6	1.2%
O=C1C(Cl)=C(Nc2ccc3cn[nH]c3c2)C(=O)c2ccccc21	?	1.64µM*	2.06µM*	-99.2*	-0.9	8.8%
Cc1cc(C)cc(Oc2nc(C(F)(F)F)nc3ccccc23)c1	-4.6%	18.4µM*	20.6µM*	12.2	2.0	-2.8%
COC(=O)/C=C/c1cccc([C@H]2[C@@H]3C=CC[C@@H](C)[C@@H]3C(=O)N2Cc2ccccc2)c1	4.3%	23.1µM*	16.4µM*	9.1	15.4	-2.3%[56.1 µM]
Cc1ccc(-n2ncc3c(N4CCCC(C)C4)ncnc32)c(C)c1 (stereo not given)	?	8.2µM*	7.31µM*	-11.3	-6.9	nt
O=C(NCc1ccccc1Cl)C1CCCN(C(=O)c2cnn(-c3ccccc3)c2-n2cccc2)C1 (stereo not given)	nt	?	?	nt	nt	5.1%
Cc1cc(NC(=O)CSc2nc(-c3ccccc3Cl)nc3c2c(=O)n(C)c(=O)n3C)no1	-5.1%	-9.2%	-0.5%	20.3	-8.0	2.5%
CCOc1ccc(C(C)=O)cc1COc1ccc(-n2cnnn2)cc1	?	-23.2%	?	-57.1*	8.2	9.5%
CCOc1ccc(CN2CCN(Cc3[nH]c4ccc(OC)cc4c3C)CC2CCO)cc1 (stereo not given)	?	?	?	-66.5*	12.1	3.6%
Cc1cc(N2C(=O)C(O)=C(C(=O)c3cc4ccccc4o3)C2c2cccc(Cl)c2)no1 (stereo not given)	2.2%	?	?	-9.7	-19.8	10.7%
CCS(=O)(=O)c1nc(S(=O)(=O)c2ccc(Cl)cc2)c(NCc2ccccc2Cl)s1	nt	?	?	nt	nt	2.5%

Screening data: PubChem, National Center for Advancing Translational Sciences (NCATS)
